Experimental data as given in PubChem BioAssay (Tox21).
Inconclusive results are not listed. A call without a number means that no potency is given here. Active and inactive are the calls of the source. Calls follow the shape of the dose curve; as a rule, active = well fitted cell-killing curve with a large enough effect in the repeat runs; inconclusive = weak or mixed curves, or effect the other way; inactive = no such curve, though single readings can be large or run the other way.

Test: qHTS assay to identify small molecule antagonists of the vitamin D receptor (VDR) signaling pathway - cell viability counter screen (AID 743225); also: nearly all actives have a fitted effect of over 50% in size
Conditions: VDR-bla HEK293T viability, CellTiter-Glo luminescence, 16 h; series mostly up to 61 µM; viability change, negative = cytotoxic: at the top concentration
Excerpt: U.S. Tox21 Program National Center for Advancing Translational Sciences [NCATS] NIH Chemical Genomics Center [NCGC] U.S. Environmental Protection Agency [EPA] National Institutes of Environmental Health Sciences [NIEHS] National Toxicology Program [NTP] U.S. Food and Drug Administration [FDA] Tox21 Assay Overview: The vitamin D receptor (VDR), a member of nuclear hormone receptor superfamily, plays a critical role in calcium homeostasis and bone metabolism. It is also involved in cell differentiation and growth, and thrombogenicity. To identify the compounds that inhibit VDR signaling, the VDR-UAS-bla HEK 293T cell line (Invitrogen, Carlsbad, CA, USA) containing a beta-lactamase reporter gene under the control of an upstream activator sequence (UAS) was used to screen the Tox21 10K compound library. The cytotoxicity of the Tox21 compound library against the VDR-bla cell line was tested in parallel by measuring the cell viability using CellTiter-Glo assay (Promega, Madison, WI) in the same wells.
Tox21 Assay Protocol Summary: VDR-bla cells were dispensed at 2,000 cells/5 uL of assay medium per well into black wall/clear-bottom 1536-well plates using a Multidrop Combi (Thermo Fisher Scientific, Waltham, MA) dispenser. After the assay plates were incubated at a 37C and 5% CO2 for 4 h, 23 nL of compounds dissolved in DMSO, positive controls or DMSO only was transferred to the assay plate by a Pintool station (Kalypsys, San Diego, CA), followed by addition of 1 uL of 1-alpha, 25-Dihydroxy Vitamin D3 (3 nM, final concentration in the wells) using a Bioraptr Flying Reagent Dispenser (FRD) workstation (Beckman Coulter, Indianapolis, IN). The plates were incubated at 37C and 5% CO2 for 16 h, and then 1 uL of LiveBLAzerTM B/G FRET substrate was added using a Bioraptr FRD. The plates were incubated at room temperature for 2 h and fluorescence intensity was measured by an Envision plate reader (PerkinElmer, Shelton, CT). For cell viability readout that measures cytotoxicity, 3 ul/well of CellTiter-Glo reagent was added into the assay plates using a Bioraptr FRD. After 30 min incubation at room temperature, the luminescence intensity in the plates was measured using a ViewLux plate reader (PerkinElmer).

Row | Compound | Potency | viability change, negative = cytotoxic
1 | CCn1cc(C(=O)O)c(=O)c2cc3c(cc21)OCO3 | inactive | –
2 | O=C(Cl)c1ccc(C(=O)Cl)cc1 | inactive | –
3 | Brc1ccc(Oc2ccc(Br)cc2)cc1 | inactive | –
4 | COc1c(Cl)ccc(Cl)c1C(=O)O | inactive | –
5 | OCC(CO)(CO)CO | inactive | –
6 | NC(N)=S | inactive | –
7 | O=[N+]([O-])c1cc(C(F)(F)F)ccc1Cl | inactive | –
8 | Nc1cccc(N)n1 | inactive | –
9 | Cc1nnc(NS(=O)(=O)c2ccc(N)cc2)s1 | – | 31.1% (inactive)
10 | N#CCC(=O)O | inactive | –
11 | Cc1ncc(CO)c(CO)c1O | inactive | –
12 | Cc1ccc(C(C)C)cc1 | inactive | –
13 | CCCOCC(C)O (stereo not given) | inactive | –
14 | Oc1ccc(Cc2ccccc2O)cc1 | inactive | –
15 | OCc1ccc(Cl)cc1Cl | inactive | –
16 | C=CC(=O)NCOCCCC | inactive | –
17 | NC(=O)NC(N)=O | inactive | –
18 | CCCCCNCCCCC | inactive | –
19 | C[n+]1ccn(CCO)c1 | inactive | –
20 | CC(C=O)Cc1ccc(C(C)(C)C)cc1 (stereo not given) | inactive | –

Row | Compound | Potency | viability change, negative = cytotoxic
21 | OB(O)O | inactive | –
22 | OCCOCCOCCOCCOCCO | – | 8.45% [at 78.8 µM] (inactive)
23 | CC(COCC(C)OC(=O)c1ccccc1)OC(=O)c1ccccc1 (stereo not given) | inactive | –
24 | CC(C)c1ccc(C(C)C)cc1 | inactive | –
25 | CCCCCCCC(=O)O | inactive | –
26 | CCCCCCCCC(=O)O | inactive | –
27 | CCCCCCCCCCCC(=O)N(C)CC(=O)O | inactive | –
28 | O=C(NCC1CCCCN1)c1cc(OCC(F)(F)F)ccc1OCC(F)(F)F (stereo not given) | – | 0.0887% (inactive)
29 | CC(C)=CCC/C(C)=C/C=O | inactive | –
30 | Cc1cc(C)c(O)c(C)c1 | inactive | –
31 | OC1CCCCC1 | inactive | –
32 | CCCCCC(C)=O | inactive | –
33 | CCCCCCCCCCCCCC(=O)O | inactive | –
34 | CC(=O)c1nccs1 | inactive | –
35 | CN1Cc2c(N)cccc2C(c2ccccc2)C1 (stereo not given) | inactive | –
36 | O=c1c(O)c(-c2ccc(O)c(O)c2)oc2cc(O)cc(O)c12 | inactive | –
37 | COc1ccc(N)c(OC)c1 | inactive | –
38 | CCCOC(=O)NCCCN(C)C | inactive | –
39 | Nc1cccc(C(F)(F)F)c1 | inactive | –
40 | COc1ccccc1[N+](=O)[O-] | – | 3.97% (inactive)
